{"source": "paper PMC5540273", "about": "(PLoS ONE, 2017);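 also: KINOMEscan kinase panel screen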"}
{"tested_on": "FLT3", "conditions": "concentration: 1 μM, replicates: in singlicate; n = 1", "units": {"%Inh": "%"}}
{"smiles": "Nc1ncc(-c2cccnc2)c2scc(-c3ccc4c(c3)CCN4C(=O)Cc3ccccc3)c12", "note": "[GSK683281]", "%Inh": 83}
{"smiles": "c1ccc(Oc2ccc(Nc3ccnc4cc(-c5ccc(CNCCN6CCOCC6)o5)ccc34)cc2)nc1", "note": "[GW567145]", "%Inh": 91}
{"smiles": "Cl.Cl.NCC(NCc1ccc(-c2ccnc3[nH]ccc23)s1)c1ccccc1", "note": "(stereo not drawn) [GSK1321565]", "%Inh": 75}
{"smiles": "CCn1c(-c2nonc2N)nc2c(C#CC(C)(C)O)nc(OC[C@H](N)c3ccccc3)cc21", "note": "[GSK943949]", "%Inh": 3}
{"smiles": "O=C(Nc1cccc(-c2nn3ncccc3c2-c2ccnc(Nc3ccccc3)n2)c1)c1c(F)cccc1F", "note": "[GSK198271]", "%Inh": 72}
{"smiles": "CCS(=O)(=O)c1ccc(OC)c(Nc2nccc(-c3c(-c4cccc(NC(=O)c5c(F)cccc5F)c4)nn4ncccc34)n2)c1", "note": "[GSK326180]", "%Inh": 0}
{"smiles": "C[C@@H](Oc1cc(-n2cnc3cc(-c4ccnc(NCCS(C)(=O)=O)c4)ccc32)sc1C(N)=O)c1ccccc1Cl", "note": "[GSK907232]", "%Inh": 98.1}
{"smiles": "Oc1cc(Nc2ccnc3cc(I)ccc23)ccc1F", "note": "[GW552771]", "%Inh": 0}
{"smiles": "Nc1ncc(-c2ccc3nccc(-c4ccncc4)c3c2)cc1S(=O)(=O)N1CCOCC1", "note": "[GSK1627798]", "%Inh": 0}
{"smiles": "Cl.Cl.NCC(C(=O)Nc1cc(Br)c(-c2ccnc3[nH]ccc23)s1)c1ccccc1", "note": "(stereo not drawn) [GSK1269851]", "%Inh": 86}
{"smiles": "COc1ccc(Nc2nccc(N3CCC(NC(=O)Nc4cccc(OC)c4)C3)n2)cc1", "note": "(stereo not drawn) [GSK1379742]", "%Inh": 35}
{"smiles": "Cc1cccc(NC(=O)Nc2ccc(Oc3ncnc4ccn(C)c34)cc2)c1", "%Inh": 100}
